# About 19,000 (20%) of roughly 96,000 compounds were called active. The list is a sample of the results. Unmarked numbers belong to inactive results.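 How the source made its calls: active means blocking of liver enzyme CYP2C9 beyond about 50% at 5 µM (limit read from the data); inactive means the rest.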
# Molecular target: Cytochrome P450 2C9 (Homo sapiens) (UniProt P11712)
# Assay: blockers of cytochrome P450 2C9 activity – biochemical, luminescence, ADME assay, primary screen (AID 777)
# Conditions: CYP2C9 Supersomes, luciferin-H conversion, at 5 µM, active compounds read high
# Sequence of Cytochrome P450 2C9 (Homo sapiens) (P11712 whole entry, looked up): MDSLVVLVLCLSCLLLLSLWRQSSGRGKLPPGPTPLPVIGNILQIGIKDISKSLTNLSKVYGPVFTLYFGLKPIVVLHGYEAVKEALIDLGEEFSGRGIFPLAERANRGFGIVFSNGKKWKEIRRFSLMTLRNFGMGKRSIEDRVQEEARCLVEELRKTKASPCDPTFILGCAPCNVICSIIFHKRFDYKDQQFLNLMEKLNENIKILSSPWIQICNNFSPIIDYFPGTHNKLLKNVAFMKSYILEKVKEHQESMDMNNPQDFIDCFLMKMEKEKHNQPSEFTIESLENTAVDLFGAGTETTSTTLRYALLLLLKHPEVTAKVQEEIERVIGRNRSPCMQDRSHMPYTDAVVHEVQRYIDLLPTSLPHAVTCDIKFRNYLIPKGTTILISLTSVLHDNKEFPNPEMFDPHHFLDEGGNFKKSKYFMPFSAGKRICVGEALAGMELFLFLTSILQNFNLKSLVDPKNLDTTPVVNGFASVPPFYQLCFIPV
row,SMILES,inhibition
1,Cc1cc(C)n(C(=O)c2ccc(C)c(S(=O)(=O)N3CCOCC3)c2)n1,66.3% (active)
2,COCCn1c(CN2CCC(Cc3ccccc3)CC2)nc2c1c(=O)n(C)c(=O)n2C,54.2% (active)
3,CCOC(=O)C1CCCN(C(=O)c2ccc(CS(=O)(=O)c3ccc(Br)cc3)o2)C1 (centres undefined),49.8%
4,CCOC(=O)c1sc(/N=C/Nc2nc(C)c(C(=O)OCC)s2)nc1C,29.2%
5,O=C(COc1ccccc1)Nc1nonc1NC(=O)COc1ccccc1,52% (active)
6,CCCCn1c(=S)[nH]c2ncccc2c1=O,13.8%
7,COCCNC(=O)COc1ccc(C)c(C)c1,-28.7%
8,O=C(O)CCSc1nnc(-c2ccccc2)n1-c1ccccc1,-14.5%
9,COc1ccc(-c2cc(C)nc3nc(N)nn23)cc1,-29.3%
10,O=C(NCCc1ccccn1)c1ccc(COc2ccccc2)o1,13.4%
11,CC(=O)N1CCc2cc(S(=O)(=O)Nc3ccccc3N3CCN(C)CC3)ccc21,2%
12,Nc1cc(=O)nc(SCc2ccccc2)n1Cc1ccco1,7.5%
13,Cn1c(Cc2cccc3ccccc23)nnc1SCC(=O)N1CCN(c2cccc(Cl)c2)CC1,-15.6%
14,C=CC[n+]1c(-c2ccc(C)cc2)csc1NNC(=O)Nc1ccccc1,8.5%
15,CCN1CCCC1CNC(=O)c1cc2c(=O)n(C)c3ccccc3c2n1C (centres undefined),8.3%
16,CCCCOC(=O)Cn1c(=N)n(CCN(CC)CC)c2ccccc21,-37.7%
17,COc1cc(/C=C(/NC(=O)c2ccccc2)C(=O)Nc2cccc(O)c2)c([N+](=O)[O-])cc1OC,16.6%
18,O=C(O)/C=C/C(=O)Nc1ccc(F)cc1F,3.9%
19,CC(=O)Nc1ccc(C(=O)CSc2nnc(Cc3ccccc3)o2)cc1,33.3%
20,COc1cc(OC)c(NC(=O)c2ccc(Br)o2)cc1Cl,38.8%
21,Cc1cccc(NC(=O)CSc2nc3c(c(=O)[nH]2)CCCC3)c1C,35.7%
22,CCCc1ccc(OCc2ccc(C(=O)N/N=C/c3cccc([N+](=O)[O-])c3)o2)c(OC)c1,-10.7%
23,COc1ccc(CCN(C)C(=O)C2CCCN(Cc3ccc(OC)c(OC)c3)C2)cc1OC (centres undefined),27.1%
24,CCn1ncc(C2=NOC(C(=O)N3CCN(c4ccccc4)CC3)C2)c1C (centres undefined),-12.4%
25,O=C(NCc1cn2ccsc2n1)Nc1cccc(Cl)c1,-17.8%

row,SMILES,inhibition
1,COc1cc(Cl)c(C)cc1NC(=O)CSc1nnc(-c2ccco2)n1CC(C)C,82.6% (active)
2,CCc1ccccc1N(CC(=O)NCCSCc1ccco1)S(C)(=O)=O,25.8%
3,O=C(Nc1ccc(S(=O)(=O)N2CCc3ccccc3C2)cc1)c1ccccc1,1.2%
4,Cn1ncc2c(Nc3cccc4ccccc34)ncnc21,-1.5%
5,CCN(CC)C(=O)CN(c1cccc(OC)c1)S(=O)(=O)c1ccc(C)cc1,94% (active)
6,COc1ccc(C(=O)N2CCc3cc(OC)c(OC)cc3C2c2cccc([N+](=O)[O-])c2)cc1 (centres undefined),64.4% (active)
7,CCOc1ccc(N(CC(=O)NC2CCCCCC2)S(=O)(=O)c2c(C)[nH]c(=O)[nH]c2=O)cc1,1.3%
8,COc1ccc(CCN2CNc3c(c(=O)n(C)c(=O)n3C)C2)cc1OC,-29.7%
9,N/C(=N\c1nc2ccccc2o1)NC(=O)C(Cc1ccccc1)N1C(=O)c2ccccc2C1=O (centres undefined),89.2% (active)
10,O=c1c([N+](=O)[O-])cc(C(F)(F)F)cn1Cc1cccc(Cl)c1,23.9%
11,COc1ccccc1-c1nnc(SCC(=O)Nc2cc(C)on2)o1,-64.2%
12,O=C(O)C1CC(=O)N(Cc2cccnc2)C1 (centres undefined),-22%
13,FC(F)(F)c1nnc2ccc(N3CCN(c4ccccc4)CC3)nn12,27.4%
14,COc1ccc2nc(N3CCCC(O)C3)c(C#N)cc2c1 (centres undefined),63.9% (active)
15,CC(C)c1cc(C(N)=O)c(NC(=O)c2cccc(COc3ccc(Br)cc3)c2)s1,56.1% (active)
16,CC(C)CCOc1ccc(C(=O)C[N+]2(C)CCOCC2)cc1,11%
17,CCOc1ccc(NC(=O)c2ccccc2NS(C)(=O)=O)cc1,54.1% (active)
18,CS(=O)(=O)N(CC(=O)NCc1ccco1)c1ccc2c(c1)OCO2,2.2%
19,COc1ccc(C(=O)Oc2cc(/C=N/NS(=O)(=O)c3ccc(C)cc3)ccc2OC)cc1,29.8%
20,O=C(O)C1CC=C(Cl)CC1C(=O)NCc1ccccc1 (centres undefined),13.8%
21,Cc1nc(C)c(-c2csc(NCCc3ccccc3)n2)s1,39%
22,COc1ccc(C2=NOC3(CC(=O)N(c4ccc(Cl)cc4)C3=O)C2)c(OC)c1 (centres undefined),23%
23,O=C(c1ccccc1)N1CCN(C(=O)N2CCCCC2)CC1,1.9%
24,CC1=NN(c2cccc(Cl)c2)C(=O)C12CC(C)=C(C)CS2 (centres undefined),74.8% (active)
